Source: PubChem BioAssay (National Center for Advancing Translational Sciences (NCATS))
TDP1 cell CPT = qHTS for Inhibitors of human tyrosyl-DNA phosphodiesterase 1 (TDP1): qHTS in cells in presence of CPT | chicken DT40 Tdp1-/-;hTDP1 cells + 20 nM CPT, ATP luminescence, 48 h | Potency, µM (series often up to 46.2 µM), most hits filed as inhibitors | 420,000 tested, 12% active; note: nearly all actives have a fitted effect of over 55% in size
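Chicken DT40 Tdp1-/- cells complemented with human TDP1, 400 cells/well, exposed to compounds plus 20 nM camptothecin for at least 48 h at 37 C; viability read as ATP content by CellTiter-Glo luminescence.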
IL-1B inflam inh = qHTS for Inhibitors of Inflammasome Signaling: IL-1-beta AlphaLISA Primary Screen. THP-1 LPS/ATP IL-1B secretion, AlphaLISA, 16 h; active compounds read low. AID 743279, 2014. 360,000 tested, 4.7% active. activity change, % at 57.5 µM; in the data active = activity change below about -50%; inconclusive = mostly about -30% to -49%
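THP-1 cells pretreated 1 hr with compounds (up to 57.5 uM final), then stimulated with LPS (250 ng/mL final) plus ATP (1.25 mM final); secreted IL-1B measured by AlphaLISA after 16 hr, decreased signal indicating inhibition.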
TGFb inhibitor = qHTS for Inhibitors of TGF-b; HepG2 CAGA-GFP TGF-b/SMAD3 reporter, GFP fluorescence, 18 h; TGF-beta stimulated, 500 pg/mL final; Potency, µM (highest dose often 46.1 µM), hits mostly inhibitors; 410,000 tested, 1.2% active; AID 588855, 2011; note: nearly all actives have a fitted effect of over 65% in size
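HEPG2 CAGA-GFP reporter cells (1000/well, DMEM with 1% FBS) received compounds, then recombinant TGF-beta at 500 pg/mL final for 18 hours at 37 degrees C. Per-cell GFP summed per well was normalised to unstimulated and stimulated DMSO controls before curve fitting.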
TDP1 block = qHTS Assay for Inhibitors of Tyrosyl-DNA Phosphodiesterase (TDP1) | Potency, µM (doses to about 130 µM), actives largely listed as inhibitors | recombinant TDP1, AlphaScreen DNA substrate cleavage | AID 485290, 2010 | 350,000 tested, 0.28% active; note: nearly all actives have a fitted effect of over 40% in size
Target sequence (Q9NUW8 whole entry, looked up): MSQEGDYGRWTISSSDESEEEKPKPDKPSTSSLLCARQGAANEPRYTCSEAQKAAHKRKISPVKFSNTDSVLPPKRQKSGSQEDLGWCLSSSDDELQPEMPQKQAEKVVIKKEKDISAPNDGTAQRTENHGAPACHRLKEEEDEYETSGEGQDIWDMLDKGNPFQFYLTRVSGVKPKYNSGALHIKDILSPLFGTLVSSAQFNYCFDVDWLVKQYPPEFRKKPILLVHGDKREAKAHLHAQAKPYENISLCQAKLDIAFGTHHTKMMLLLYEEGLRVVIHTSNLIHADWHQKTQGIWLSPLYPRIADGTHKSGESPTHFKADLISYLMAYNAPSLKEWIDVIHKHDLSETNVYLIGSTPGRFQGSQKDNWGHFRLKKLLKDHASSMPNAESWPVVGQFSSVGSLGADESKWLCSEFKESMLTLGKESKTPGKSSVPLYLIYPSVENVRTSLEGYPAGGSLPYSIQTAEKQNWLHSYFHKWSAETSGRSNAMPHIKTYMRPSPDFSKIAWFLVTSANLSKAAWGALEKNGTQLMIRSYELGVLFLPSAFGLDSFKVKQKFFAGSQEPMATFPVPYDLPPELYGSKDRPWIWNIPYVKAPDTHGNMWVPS
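Steps: enzyme plus compound, 15 min RT; add biotin/phosphotyrosine-FITC oligonucleotide (15 nM final), react 5 min; add donor/acceptor beads (10 ug/ml final), 10 min; read AlphaScreen. Tdp1 at 1 nM final.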
HepG2 tox = qHTS for Inhibitors of TGF-b: Cytotox Counterscreen; HepG2 CAGA-GFP viability, ATP luminescence, 18 h; Potency, µM (titrated, usually from 46.1 µM), actives largely listed as cytotoxic; 410,000 tested, 0.76% active
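HepG2 CAGA-GFP cells (1000/well, DMEM with 1% FBS) received compound, then TGF-beta at 500 pg/mL final, and were incubated 18 hours at 37 degrees C. Viability was read by CellTiter-Glo luminescence. Media-only wells were set as complete cell-killing and DMSO as no toxicity.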
DT40 TDP1 no CPT = qHTS for Inhibitors of human tyrosyl-DNA phosphodiesterase 1 (TDP1): qHTS in cells in absence of CPT; DT40 Tdp1-/- hTDP1 cells, no CPT, ATP luminescence, 48 h; Potency, µM (doses to about 46.2 µM), hits mostly inhibitors; 420,000 tested, 15% active; AID 686978, 2013; note: nearly all actives have a fitted effect of over 55% in size
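Stably hTDP1-transfected Tdp1-null chicken DT40 cells were treated with library compounds minus camptothecin and grown for at least 48 hr at 37 °C, after which cellular ATP was quantified by luminescence.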
A number is an active result; – = inactive; ? = inconclusive; · = not tested or not shown. A selection: hits, their analogues and other compounds. The true share with any hit is near 19%. Unless noted, calls come from the whole dose curve; as a rule, active = well fitted curve in the direction sought with a large enough effect; inconclusive = small, poorly fitted or top-dose-only effect, or another doubt; inactive = no such curve, though single readings can be large; an effect the other way counts as inactive or inconclusive.

SMILES | TDP1 cell CPT | IL-1B inflam inh | TGFb inhibitor | TDP1 block | HepG2 tox | DT40 TDP1 no CPT
CCOC(=O)c1c(C)[nH]c(C)c1S(=O)(=O)N1CCC(C(=O)Nc2ccccc2CC)CC1 | ? | · | ? | – | – | ?
O=C(NC1CCCCC1)C(c1ccc(C(F)(F)F)cc1)n1c(=O)c(-c2cc3ccccc3[nH]2)nc2ccccc21 (centres undefined) | 15µM | – | · | · | · | ?
CCOc1ccc(CCNC(=O)Cn2ncc3c(=O)oc4ccc(C)cc4c32)cc1 | – | · | – | – | – | –
Cc1ccc(NC(=O)COc2ccc(CCO)cc2-n2nc3ccccc3n2)cc1C | ? | – | ? | – | – | 12µM
NC(=O)c1cccc2ccccc12 | – | – | – | · | – | –
O=C(CNC(=O)C(c1ccccc1)c1ccccc1)OCC(=O)c1cccs1 | 1.6µM | – | – | – | – | 1.5µM
CSCC[C@H](NC(=O)[C@H](CCCNC(=N)N)NC(=O)[C@H](Cc1ccc(O)cc1)NC(=O)[C@@H]1CCCN1C(=O)CNC(=O)[C@H](CCC(=O)O)NC(=O)[C@H](CC(=O)O)NC(=O)[C@H](CCCCN)NC(=O)[C@H](CCCCN)NC(=O)[C@H](CCC(=O)O)NC(=O)[C@H](C)N)C(=O)N[C@@H](CCC(=O)O)C(=O)N[C@@H](Cc1cnc[nH]1)C(=O)N[C@@H](Cc1ccccc1)C(=O)N[C@@H](CCCNC(=N)N)C(=O)N[C@@H](Cc1c[nH]c2ccccc12)C(=O)NCC(=O)N[C@@H](CO)C(=O)N1CCC[C@H]1C(=O)N1CCC[C@H]1C(=O)N[C@@H](CCCCN)C(=O)N[C@@H](CC(=O)O)C(=O)O | · | · | · | – | · | ·
O=C(NC1CC1)C1CCN(c2nc3ccccc3s2)CC1 | – | – | – | – | – | –
CC(C)CC(OC(=O)c1nsc(Cl)c1Cl)C(=O)NC1CCCC1 (centres undefined) | – | – | – | – | – | –
COc1ccc(NC(=O)c2ccc3c(=O)n4nc(Nc5ccccc5C)sc4nc3c2)cc1Cl | 7.3µM | · | – | – | – | 5.8µM
CCCCOCCCNC(=O)C[C@@H]1C[C@@]2(C(=O)OC)CCCCC=C2N(Cc2ccco2)C1=O | ? | – | · | · | · | 16µM
CCOc1ccc2[nH]c3c(N4CCN(C(=O)c5ccco5)CC4)ncnc3c2c1 | 16µM | – | – | – | – | 13µM
COc1ccc(OC)c(N(C(=O)c2snc(C(N)=O)c2N)C(C(=O)NCc2ccccc2)c2ccc(O)cc2)c1 (centres undefined) | ? | -79 | – | · | – | ?
COc1ccc(OC)c(-c2cc(C(=O)NCCc3ccccc3)c3c(-c4ccc(C)cc4)[nH]nc3n2)c1 | 23.1µM | · | ? | – | – | 13µM
CCC(CC)C(=O)N1CCc2cc(OC)c(OC)cc2C1COc1ccc2c(C)cc(=O)oc2c1 (centres undefined) | ? | · | ? | – | – | 16.4µM
COc1cc(C(=O)NNC(=S)NC(=O)/C=C/c2ccccc2)cc(OC)c1OC | 16µM | – | – | – | – | ?
O=C1[C@@H]2[C@H](Cc3ccc(O)cc3)N[C@]3(C(=O)Nc4ccccc43)[C@@H]2C(=O)N1c1ccc(F)cc1 | · | · | · | – | · | ·
CN(c1ccccc1)S(=O)(=O)c1ccc(C(=O)N2CCCC2)cc1 | – | – | – | – | – | –
COC(=O)C(CCSC)NS(=O)(=O)c1ccccc1Br (centres undefined) | · | · | – | – | – | ·
Cc1ccccc1NS(=O)(=O)c1ccc2[nH]cc(C(=O)N3CCCCC3)c(=O)c2c1 | – | · | – | 22µM | – | –
COc1ccc(C2/C=C\CC(NS(=O)(=O)c3ccc(C)cc3)CC(=O)N2Cc2ccccc2F)cc1 (centres undefined) | 23.1µM | – | ? | – | – | ?
COc1cc2nc(CN(C)Cc3ccc(Cl)cc3)[nH]c(=O)c2cc1OC | ? | – | – | – | – | 26µM
Cc1ccc(S(=O)(=O)c2nc(S(C)(=O)=O)sc2N2CCOCC2)cc1 | – | -59 | – | – | – | –
Cc1ccc(CNC(=O)c2cc(-c3ccc(C)cc3)nc3n[nH]c(-c4cccc([N+](=O)[O-])c4)c23)cc1 | 11.6µM | · | – | – | – | ?
O=C(COC(=O)c1cnccn1)NCc1ccccc1Cl | – | ? | – | · | – | –
Cc1noc(-c2ccc(-c3noc(-c4cccc(F)c4)n3)cc2)n1 | – | · | – | – | – | –
COc1ccc(N2CCN(CCCNC(=O)CN3C(=O)COc4ccccc43)CC2)cc1 | ? | – | – | – | – | –
O=C(COc1ccccc1-c1ccccc1)NCCN1C(=O)S/C(=C\c2cccnc2)C1=O | 16µM | – | – | – | – | 16µM
